# Polio RdRp inh – poliovirus RdRp elongation inhibitors, primary screen, biochemical, fluorescence polarization, total intensity; AID 588519, 2011; Genome polyprotein (Poliovirus type 1 (strain Mahoney)), P03300; % elongation, % (compound at 16.7 µg/mL); poliovirus polymerase elongation; stronger effect = lower value; 150,000 tested, 0.66% active; in the data active = % elongation below about 90%
# Mtb MbtI inh – MbtI salicylate synthase inhibitors, primary screen, biochemical, fluorescence intensity; P9WFX0; purified MbtI enzyme, fluorescence intensity read-out; inhibition, % (no concentration beside the values); 100,000 tested, 0.89% active; AID 493033, 2011; in the data active = inhibition mostly above about 56%, no sharp cut-off; inactive = mostly below about 77%
# Target sequence (P9WFX0 whole entry, looked up): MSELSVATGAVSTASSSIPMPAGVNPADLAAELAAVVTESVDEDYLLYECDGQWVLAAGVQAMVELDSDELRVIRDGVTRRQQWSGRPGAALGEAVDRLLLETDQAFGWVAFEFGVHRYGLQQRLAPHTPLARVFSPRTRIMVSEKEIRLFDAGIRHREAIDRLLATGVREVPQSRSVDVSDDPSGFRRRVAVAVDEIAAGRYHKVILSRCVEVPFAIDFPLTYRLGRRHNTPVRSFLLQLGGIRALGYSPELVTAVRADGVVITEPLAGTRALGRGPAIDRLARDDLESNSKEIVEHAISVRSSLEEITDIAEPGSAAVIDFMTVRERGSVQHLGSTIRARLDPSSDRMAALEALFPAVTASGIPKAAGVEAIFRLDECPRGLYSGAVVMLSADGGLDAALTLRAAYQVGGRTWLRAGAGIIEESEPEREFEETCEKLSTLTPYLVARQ
# MenB inh – M. tuberculosis MenB inhibitors, primary screen, biochemical, absorbance. 1,4-dihydroxy-2-naphthoyl-CoA synthase (Mycobacterium tuberculosis (strain ATCC 25618 / …. MenB enzyme assay, absorbance read-out. inhibition, % (no concentration beside the values). 100,000 tested, 0.43% active. AID 540299, 2011; in the data active = inhibition above about 21%, passing the limit was not always enough
# AID504770 – growth inhibition of E. coli YBA685, primary screen, V. cholerae RctB inhibitors | 130,000 tested, 0.27% active | z-score (concentration not given with the values) | E. coli YBA685 rctB-dependent plasmid, OD600 growth, 3 h; stronger effect = lower value; in the data active = z-score below about -2, passing the limit was not always enough
# Hits are given with their value; i = inactive; nt = no result given. The list is not random: actives were taken first. Their share in the collection is about 1.5%.
SMILES,Polio RdRp inh,Mtb MbtI inh,MenB inh,AID504770
Nc1nc(Cl)cc(N2CCCCC2)n1,i,i,i,i
Cc1ccc(-c2csc(-c3nnn(-c4cccc(Cl)c4)c3N)n2)cc1,i,i,i,i
Cc1ccc(CN)cc1F,i,i,i,i
CCNc1ncnc2oc(C)c(C(=O)OCC)c12,i,i,i,i
S=c1[nH]ccn1CCc1ccccc1,i,nt,i,i
O=C(Cn1c(SCCOc2ccccc2)nc2ccccc21)N1CCOCC1,81,nt,nt,nt
Nc1cc(C(F)(F)F)ccc1Oc1ccc(Br)cc1,i,i,nt,i
O=C(Oc1cc(Cl)cc(Cl)c1)c1ccno1,nt,nt,nt,-2.5
CC(c1nc2ccccc2c(=O)[nH]1)N1CCN(Cc2ccc(Cl)s2)CC1 (stereo not given),-3.0,i,i,i
O=C(NCc1ccco1)c1ccc(Cn2c(SCc3ccccc3)nc3ccncc32)cc1,i,i,i,i
C=CCSc1nc2sc3c(c2c(=O)n1-c1ccc(C)cc1)CCC3,i,nt,i,i
O=C(Nc1nccs1)c1cc(=O)[nH]c2ccccc12,i,i,nt,i
CCc1nc2sc(C(=O)Nc3ccc(OC(F)(F)F)cc3)c(N)c2cc1C,i,nt,i,i
CCc1ccc(C(=O)CSc2nnc3[nH]c(=O)c(C(C)(C)C)nn23)cc1,i,i,i,i
Clc1ccc(CNc2nc3ccccc3[nH]2)cc1Cl,i,i,i,-2.8
Cc1ccccc1N1C(=O)NC(=O)/C(=C\C=C\c2ccco2)C1=O,i,65.8,i,i
CC(C)Cn1c(=S)[nH]c2cc(Cl)ccc21,78,85,i,i
O=c1c[n+]([O-])c2ccccc2n1OCc1ccccn1,i,i,i,i
O=C(NCC1COc2ccccc2O1)c1ccccc1Br (stereo not given),nt,nt,nt,i
CC1=NOC(=O)/C1=C/c1ccc(O)cc1,i,92,i,i
COc1ccccc1N1C(=O)NC(=O)/C(=C\C=C\c2ccco2)C1=O,i,72.8,i,i
c1cncc(-c2nnc(-c3cccnc3)nn2)c1,66,nt,i,i
Cc1ccc(-n2c(C)nc3c(cnn3-c3ccccc3)c2=O)cc1,82,nt,nt,nt
N#Cc1oc2ccccc2c1NC(=O)CSc1nnc(-c2ccccc2)n1Cc1ccco1,nt,i,39,i
C=CCN(CC=C)Cn1c(=S)oc2ccc(S(=O)(=O)Nc3ccc(OC)cc3)cc21,i,85,i,i
SMILES,Polio RdRp inh,Mtb MbtI inh,MenB inh,AID504770
CCOc1ccc(NC(=O)c2c(NC(=O)c3ccccc3Br)sc3c2CCC(C)C3)cc1 (stereo not given),78.0,nt,nt,nt
O=S(=O)(c1ccc(Cl)cc1)N(O)c1ccc(Cl)cc1,i,88,i,i
CCOc1ccc(NC(=S)NCCCn2ccnc2)cc1,i,i,i,i
CC1(C)Cc2c(c(N3CCNCC3)[nH]c(=S)c2C#N)CO1,i,95,i,i
c1cc2c(cc1C1=NCCC1)OCCO2,i,i,i,i
Cc1ccc(Nc2nnc(SCc3nc4sc(C(=O)O)c(C)c4c(=O)[nH]3)s2)cc1C,81,i,i,i
Cc1cc(OCC(=O)O)no1,i,i,i,i
CN(c1ccccc1)S(=O)(=O)c1ccc(Cl)cc1,i,nt,i,i
O=C1NC(=Nc2ccc(F)cc2)CS1,i,78,i,i
Cc1ccc(NC2=C(c3ccc(C(F)(F)F)cc3)C(=O)c3ccccc32)cc1C,81.0,nt,nt,nt
NC1CCN(C(=O)NC2CCCCC2)CC1,i,i,24,i
Cc1ccc(C)n1-c1n[nH]c(=S)s1,i,i,i,i
Cc1c(C(=O)N2CCOCC2)oc2c1-c1nn(CC(=O)NCc3cccc(F)c3)cc1CC2,84.0,nt,nt,nt
O=C1c2ccccc2C(=O)C1c1ccc(OC(F)F)cc1,i,79.5,i,i
N#CSCC(=O)c1ccccc1,nt,nt,nt,-3.6
CNS(=O)(=O)c1ccc2ccccc2c1,i,i,nt,i
CNS(=O)(=O)c1cccc(C(=O)OCC(=O)N2CCCc3ccccc32)c1,i,i,i,i
O=C1CSc2nnc(C3COc4ccccc4O3)n2N1 (stereo not given),i,85,i,i
CCN1CCN(C(=O)CCC(=O)c2cccs2)CC1,i,i,i,i
